Values without a mark were called inactive. Activity calls are given as the source filed them.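 The calls were made as follows: active = fitted AC50 no higher than ten times the top tested dose (cut at about 90 µM in these data); inconclusive = flat curve with 30 to 70% signal loss, or bad fit; inactive = AC50 beyond ten times the top dose.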
Assay: AlphaLISA signal interference compounds, dose response, artefact control, biochemical, TruHit kit (AID 1259339)
Settings: TruHit alphaLISA kit signal interference counterscreen; series mostly up to 80 µM

Row | Compound | AC50
1 | O=C1CS/C(=N\N=C\c2ccco2)N1c1ccccc1 | 30.8 µM (active)
2 | COc1ccc(S(=O)(=O)c2ccccc2)cc1NS(=O)(=O)c1cccc(C(=O)O)c1 | inactive
3 | Cc1ccc(Nc2nc(C(=O)Nc3ccc(Cl)cc3)nc3ccccc23)cc1 | inactive
4 | O=C(COC(=O)c1ccc(S(=O)(=O)NCc2ccco2)cc1)Nc1ccc(Cl)cn1 | > 160 µM
5 | CCn1ccnc1C1CCN(C(=O)CCn2c(C)nc3ccccc32)CC1 | inactive
6 | CCCN1CCCn2nc(CNC(=O)[C@H]3CC[C@@H](N)C3)cc2C1 | inactive
7 | NC(=O)C1(N2CCCCC2)CCN(c2ncc(NC(=O)c3cccc(Cl)c3)cc2C(=O)O)CC1 | > 160 µM
8 | Cn1ncc2c(NNC(=O)c3cc(O)cc(O)c3)ncnc21 | inactive
9 | O=C(NC1CC1)c1cc(-c2ccco2)nc2ccccc12 | inactive
10 | CC1CCN(c2nc(-c3ccco3)c3c(c2C#N)CC(C)(C)OC3)CC1 | 33.5 µM (active)
11 | CCOC(=O)C1CCN(C(=O)CN(Cc2ccccc2)S(C)(=O)=O)CC1 | inactive
12 | O=C(COC(=O)c1cc(-c2ccco2)nc2ccccc12)NCc1ccccc1 | 35.1 µM (active)
13 | C(=C\c1ccco1)/c1nc2ccccc2[nH]1 | 22.5 µM (active)
14 | CC1=CCC(C(=O)O)C(C(=O)NC2CCCCC2)C1 (stereo unspecified) | inactive
15 | COc1ccc(NC(=O)CN(C)C(=O)c2cc(-c3ccco3)nc3ccccc23)cc1 | 36.6 µM (active)
16 | O=S(=O)(c1ccc2nc(-c3ccco3)c(-c3ccco3)nc2c1)N1CCOCC1 | 26.8 µM (active)
17 | O=C1C=C(c2ccccc2)Nc2ccccc2N1 | inactive
18 | Cc1ccccc1C(=O)Nc1cnc(N2CCC(C(N)=O)(N3CCCCC3)CC2)c(C(=O)O)c1 | inactive

Row | Compound | AC50
19 | COc1ccc(S(=O)(=O)N2CCOCC2)cc1NC(=O)c1cccc(-n2cccc2)c1 | 36.1 µM (active)
20 | CCCN1CCCn2nc(CNC(=O)[C@@H](N)Cc3ccc(O)cc3)cc2C1 | inactive
21 | O=[N+]([O-])c1cccc(-c2nnc3ccc4ccccc4n23)c1 | inactive
22 | CC(=O)c1ccc(NC(=O)c2noc3c2CCC3)cc1 | inactive
23 | O=S(=O)(Nc1nc2ccc(S(=O)(=O)N3CCCCC3)cc2s1)c1ccccc1 | 76.8 µM (active)
24 | O=C(NCCc1ccco1)c1ccc(OCc2cn3ccccc3n2)cc1 | inactive
25 | N#CNc1nc(O)cc(=O)[nH]1 | inactive
26 | O=C(Nc1nc(-c2ccco2)c(-c2ccco2)s1)c1ccc(F)cc1F | 4.41 µM (active)
27 | OCc1ccc(O)c2ncccc12 | > 160 µM
28 | COc1ccc(-c2nnc(-c3nc(Nc4ccc(NC(C)=O)cc4)c4ccccc4n3)o2)cc1 | > 160 µM
29 | O=C(O)COc1ccc(-n2cccc2)cc1 | inactive
30 | CC(=O)c1sc2nc(-c3ccco3)ccc2c1N | 43.6 µM (active)
31 | CC(C(=O)N1CCCC1)N1CCN(c2ccccc2O)CC1 (stereo unspecified) | inactive
32 | N#Cc1c(N)oc(-c2ccco2)c1-c1ccco1 | 29.9 µM (active)
33 | Cc1cccc(Nc2nc(C(=O)Nc3cc(F)ccc3F)nc3ccccc23)c1 | inactive
34 | Nc1ccc(-c2cccc(CN3CCCC3)c2)cc1 | inactive
35 | NC(=O)C1(N2CCCCC2)CCN(c2ncc(NC(=O)c3ccccc3)cc2C(=O)O)CC1 | inactive
36 | COc1ccc(-c2nc(C)c(C(C)=O)n2O)cc1OC | inactive
